Measurements reported in PubChem BioAssay (NCATS).
Results filed as inconclusive are left out. Active and inactive are the calls of the source. The call rests on the fitted dose curve; in most records, active means well fitted inhibition curve with a large enough effect; inconclusive means small, poorly fitted or top-dose-only effect; inactive means flat fitted curve, though single readings scatter.

What was measured:
PC49 = test: qHTS profiling for inhibitors of Plasmodium falciparum proliferation (AID 504749);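 on activity, negative = inhibition: 0% = DMSO vehicle and full inhibition = artemisinin control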; details: P. falciparum in erythrocytes, SYBR Green DNA, 72 h; series mostly up to 28.7 µM
How it was run: (§1)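 Infected RBCs, 0.3% parasitemia/2.5% Hct final; cpd 72 h, 37 C, 5% CO2; lysis buffer with saponin/triton/SYBR Green I, o/n RT dark; FI 485/535; norm. to artemisinin (0.29 uM) and DMSO.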

SC27B = test: as above; details: P. falciparum in erythrocytes, SYBR Green DNA, 72 h; series mostly up to 28.7 µM
How it was run: as §1

TAB109 = test: as above; details: P. falciparum in erythrocytes, SYBR Green DNA, 72 h; series mostly up to 28.7 µM
How it was run: as §1

TAB113 = test: as above; details: P. falciparum in erythrocytes, SYBR Green DNA, 72 h; series mostly up to 28.7 µM
How it was run: as §1

TAB165 = test: as above; details: P. falciparum in erythrocytes, SYBR Green DNA, 72 h; series mostly up to 28.7 µM
How it was run: as §1

CRL-7250 = normal cell line; test: Cytotoxic Profiling of Annotated Libraries Using Quantitative High-Throughput Screening (AID 1296008); details: Five cell lines viability, CellTiter-Glo ATP luminescence, 48-72 h; max response: stronger effect = lower value; on max response: on the % scale 0 is the no-effect control and ±100 the full control effect
How it was run: (§2)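 Cytotoxicity was measured as CellTiter-Glo ATP luminescence, read after 10 min at room temperature. Compound treatment of the cells lasted 48 or 72 hr at 37 degrees Celsius in a qHTS format.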

HEK293 = test: as above; details: Five cell lines viability, CellTiter-Glo ATP luminescence, 48-72 h; max response: stronger effect = lower value
How it was run: as §2

HaCat = test: as above; details: Five cell lines viability, CellTiter-Glo ATP luminescence, 48-72 h; max response: stronger effect = lower value
How it was run: as §2

PC26 = test: qHTS profiling for inhibitors of Plasmodium falciparum proliferation (AID 504749);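 on activity, negative = inhibition: 0% = DMSO vehicle and full inhibition = artemisinin control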; details: P. falciparum in erythrocytes, SYBR Green DNA, 72 h; series mostly up to 28.7 µM
How it was run: as §1

W2 = test: as above; details: P. falciparum in erythrocytes, SYBR Green DNA, 72 h; series mostly up to 28.7 µM
How it was run: as §1
Further: nearly all actives have a fitted effect of over 60% in size.
Potency means the concentration at half of the fitted maximal effect.

NC(=O)c1cc([N+](=O)[O-])cc([N+](=O)[O-])c1
inactive: Potency (PC49) | Potency (SC27B) | Potency (TAB109) | Potency (TAB113) | Potency (TAB165) | outcome (CRL-7250) | max response (HEK293) -2.7% | max response (HaCat) 3.87%

CCC1(c2ccccc2)C(=O)N(COC)C(=O)N(COC)C1=O
inactive: Potency (PC26) | Potency (PC49) | Potency (SC27B) | Potency (TAB113) | Potency (TAB165) | Potency (W2) | max response (CRL-7250) -1.83% | max response (HEK293) 3.09% | max response (HaCat) 3.73%

O=C1c2ccccc2C(=O)C1C(=O)C(c1ccccc1)c1ccccc1
inactive: Potency (PC26) | Potency (PC49) | Potency (SC27B) | Potency (TAB113) | Potency (TAB165) | max response (CRL-7250) 3.94% | outcome (HEK293) | outcome (HaCat)

CCN[C@@H](C)Cc1ccccc1
inactive: max response (CRL-7250) -24.3% | max response (HaCat) -12.1%

Nc1ccccc1C(=O)O
inactive: Potency (PC26) | Potency (PC49) | Potency (SC27B) | Potency (TAB109) | Potency (TAB113) | Potency (TAB165) | Potency (W2) | max response (CRL-7250) -2.31% | max response (HEK293) -5.49% | outcome (HaCat)

NC1=NC(=O)C(c2ccccc2)O1 (centres undefined)
inactive: max response (CRL-7250) -3.81% | max response (HEK293) 2.82% | outcome (HaCat)

O=c1[nH]oc2c1CCNC2
inactive: Potency (PC26) | Potency (PC49) | Potency (SC27B) | Potency (TAB109) | Potency (TAB113) | Potency (TAB165) | Potency (W2) | max response (CRL-7250) -16.5% | max response (HEK293) -2.62% | outcome (HaCat)

CCC1(CC)C(=O)C=CNC1=O
inactive: Potency (PC26) | Potency (PC49) | Potency (SC27B) | Potency (TAB109) | Potency (TAB113) | Potency (TAB165) | Potency (W2) | max response (CRL-7250) -2.85% | max response (HEK293) 4.85% | max response (HaCat) -9.12%

Clc1cccc(SC2CCNCC2)n1
inactive: Potency (PC26) | Potency (PC49) | Potency (SC27B) | Potency (TAB109) | Potency (TAB113) | Potency (TAB165) | Potency (W2) | max response (CRL-7250) -0.448% | max response (HEK293) 1.87% | max response (HaCat) -6.24%

COc1ccc2c(c1OC)C(=O)O[C@H]2[C@@H]1c2cc3c(cc2CCN1C)OCO3
inactive: Potency (PC26) | max response (CRL-7250) 0.738% | max response (HEK293) -2.03% | max response (HaCat) -4.43%

C=C(C)[C@H]1CN[C@H](C(=O)O)[C@H]1CC(=O)O
inactive: Potency (PC26) | Potency (PC49) | Potency (SC27B) | Potency (TAB109) | Potency (TAB113) | Potency (TAB165) | Potency (W2) | max response (CRL-7250) 1.07% | outcome (HaCat)

CN1C(=O)C(O)N=C(c2ccccc2)c2cc(Cl)ccc21 (centres undefined)
inactive: Potency (PC26) | Potency (PC49) | Potency (SC27B) | Potency (TAB109) | Potency (TAB113) | Potency (TAB165) | Potency (W2)

C[C@]12CC[C@@H]3c4ccc(OC(=O)N(CCCl)CCCl)cc4CC[C@H]3[C@@H]1CC[C@@H]2O
inactive: Potency (PC26) | Potency (PC49) | Potency (SC27B) | Potency (TAB109) | Potency (TAB113) | Potency (TAB165) | Potency (W2)
active: Potency (HEK293) 29.9 µM

Clc1ccc2c(c1)C(c1ccccc1)=NCc1nncn1-2
inactive: Potency (PC26) | Potency (PC49) | Potency (SC27B) | Potency (TAB109) | Potency (TAB113) | Potency (TAB165) | Potency (W2)

COC(=O)C(c1ccccc1)C1CCCCN1 (centres undefined)
inactive: Potency (PC26) | Potency (SC27B) | Potency (TAB109) | Potency (TAB113) | Potency (TAB165)
active: Potency (W2) 4.26 µM

Clc1ccc(C(c2ccc(Cl)cc2)C(Cl)(Cl)Cl)cc1
inactive: Potency (PC49) | Potency (SC27B) | Potency (TAB109) | max response (CRL-7250) -9.96% | max response (HaCat) 1.96%
active: Potency (W2) 6.01 µM

O=C(Nc1ccc(Br)cc1)c1cc(Br)cc(Br)c1O
inactive: Potency (PC26) | Potency (PC49) | Potency (SC27B) | Potency (TAB109) | Potency (TAB113) | Potency (TAB165) | Potency (W2) | outcome (HaCat)

C[C@](O)(CS(=O)(=O)c1ccc(F)cc1)C(=O)Nc1ccc(C#N)c(C(F)(F)F)c1
inactive: Potency (PC26) | Potency (PC49) | Potency (SC27B) | Potency (TAB113) | Potency (TAB165) | Potency (W2) | outcome (HaCat)

COC1CC(=C(c2cccs2)c2cccs2)C[N+](C)(C)C1 (centres undefined)
inactive: Potency (PC49) | max response (CRL-7250) -1.67% | max response (HaCat) 2.01%
active: Potency (TAB109) 10 µM | Potency (TAB165) 14.1 µM

CN1C(=O)CC(=O)N(c2ccccc2)c2cc(Cl)ccc21
inactive: Potency (PC26) | Potency (PC49) | Potency (SC27B) | Potency (TAB109) | Potency (TAB165) | Potency (W2)

COc1cccc(C(=O)CCN[C@@H](C)[C@H](O)c2ccccc2)c1
inactive: outcome (HaCat)

CCC(C)(C)c1ccc(O)cc1
inactive: Potency (PC26) | Potency (PC49) | Potency (SC27B) | Potency (TAB109) | Potency (TAB113) | Potency (TAB165) | Potency (W2) | outcome (HEK293) | max response (HaCat) 2.15%

CCCCC/C=C\C/C=C\C/C=C\C/C=C\CCCC(=O)NCC(=O)O
inactive: activity, negative = inhibition (PC26) 8.23% [at 2.67 µM] | activity, negative = inhibition (SC27B) 0.575% [at 2.67 µM] | activity, negative = inhibition (TAB109) -11.7% [at 2.67 µM] | activity, negative = inhibition (TAB113) 3.88% [at 2.67 µM] | activity, negative = inhibition (W2) 6.9% [at 2.67 µM] | max response (CRL-7250) -2.63%
